Most compounds without a hit are left out; they make up all but 0.47% or so of the library.
UDG counter: blocks uracil-DNA glycosylase in AID counter-screen | FRET deamination/UDG coupled assay, UDG read, 4 h | Potency, µM (series often up to 115 µM), inactives show top-dose activity change, negative = inhibition, usual class: inhibitors | 91,000 compounds, 0.14% hits | AID 1347430; also: nearly all actives have a fitted effect of over 65% in size
AID inh: inhibitors of human activation induced cytidine deaminase; Q9GZX7; AID deamination FRET fluorescence, UDG-coupled, 4 h; Potency, µM (top dose mostly 115 µM), most hits filed as inhibitors; 91,000 compounds, 0.32% hits; also: nearly all actives have a fitted effect of over 25% in size
Target sequence (Q9GZX7 whole entry, looked up): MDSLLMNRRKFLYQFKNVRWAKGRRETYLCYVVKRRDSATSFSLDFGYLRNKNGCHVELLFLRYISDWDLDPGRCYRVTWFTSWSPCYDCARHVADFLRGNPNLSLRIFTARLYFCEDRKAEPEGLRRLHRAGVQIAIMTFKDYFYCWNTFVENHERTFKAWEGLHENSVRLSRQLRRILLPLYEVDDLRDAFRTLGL
The depositor's hits bear a star; i = inactive; ? = inconclusive; ! = not confirmed by another sample; [ ] = dose if it differs, or a comment. Calls follow the shape of the dose curve; as a rule, active = well fitted curve in the direction sought with a large enough effect; inconclusive = small, poorly fitted or top-dose-only effect, or another doubt; inactive = no such curve, though single readings can be large; an effect the other way counts as inactive or inconclusive. % is scaled to controls: 0 for no effect and ±100 for the full control effect; potency is read from the fitted curve at half-maximal effect.

SMILES | UDG counter | AID inh
Cc1ccc(-n2c(SCC(N)=O)nc3c(c2=O)C2(CCCC2)Cc2ccccc2-3)cc1 | 79µM* | i
Cn1nc(-c2ccc(N3CCOCC3)c(NC(=O)COc3ccccc3)c2)c2ccccc2c1=O | 89µM* | ?
CSc1ccc(C2CC(C)=NN2c2nc(-c3ccccc3)cs2)cc1 (stereo unspecified) | -13% | i
COc1cc(C2CC(=O)Nc3ccsc32)ccc1OCC(N)=O (stereo unspecified) | 8% | i
Cc1ccc(N/N=C/C=C/c2ccccc2[N+](=O)[O-])c(C)c1 | -7% | i
OCCNc1nc(Nc2ccc(Cl)c(Cl)c2)nc2nccnc12 | -4% | 35µM*
COc1cccc(CNC(=O)C2CCCN(c3nc4ccccc4n4cccc34)C2)c1 (stereo unspecified) | -6%[57.5 µM] | i
Cc1oc(-c2ccccc2Cl)nc1CS(=O)(=O)CC(=O)NC(C)CCc1ccccc1 (stereo unspecified) | -25% | 20µM*
COc1cccc(NC(=O)Cn2c(=O)oc3cc(S(=O)(=O)N4CCCCC4)ccc32)c1 | 89µM* | i
C=C(Cl)COC(=O)c1ccc2c(c1)NC(=O)C(C)S2 (stereo unspecified) | -14% | i
COc1cc(/C=C(/C#N)C(=O)c2ccccc2)ccc1OC(=O)c1ccc(F)cc1 | 8% | ?
Cn1cc(/C=C2/CC(=O)N(c3ccccc3)C2=O)c2ccccc21 | -5% | i
COc1ccc(C(=O)Nc2nc3nc(C)c(Cl)c(=O)n3[nH]2)cc1 | -5% | i
CCCCN(C)c1ccc(-c2n[nH]c(=O)c3ccccc23)cc1[N+](=O)[O-] | 89µM* | i
O=c1[nH]cccc1NS(=O)(=O)c1ccc(Cl)c(C(F)(F)F)c1 | -11% | i
Cc1ccc2nc(-c3ccccc3)cc(C(=O)NCC(=O)NC3CC3)c2c1 | 10% | i
CCN(CC)S(=O)(=O)c1ccc(C)c(NC(=S)N(c2ccccc2)C(C)C)c1 | 9% | i
CC[n+]1c(C)ccc2cc(C)ccc21 | 0% | i
Cc1cccc(-n2nnnc2SCc2cc(=O)oc3cc(O)ccc23)c1 | -2% | i
Cc1ccc(OCC(=O)Nc2ccc3c(c2)nc(CCn2ccccc2=O)n3C)cc1 | -3% | i
O=C(O)CCc1c(O)ccc2ccccc12 | -8% | i
Cc1ccc(Cc2nc3ccccc3nc2SCC(=O)N2CCC(C)CC2)cc1 | -12% | ?
CC(C)c1ccc(C2C(C#N)=C(N)Oc3c2ccc2ccccc32)cc1 (stereo unspecified) | ? | i
COc1ccc(Nc2nc3ccccc3nc2NS(=O)(=O)c2ccc(Cl)cc2)cc1OC | -5% | 79µM*!
CCc1ccc(S(=O)(=O)c2nnn3c2nc(N2CCC(C(N)=O)CC2)c2cc(Cl)ccc23)cc1 | -14% | 25µM*
SMILES | UDG counter | AID inh
CCCCc1ccc(NC(=O)CC2CCCCC2)cc1 | 12% | i
COc1ccc(NC(=O)C(C)SCCO)cc1Cl (stereo unspecified) | -7% | i
CN(C)CCCNc1cc(N2CCN(C3CCCCC3)CC2)c2noc3c2c1C(=O)c1ccccc1-3 | 31% | 40µM*
COc1cccc(-c2nn(C)c3sc(C(=O)NCc4ccc(C)cc4)cc23)c1 | 89µM* | ?
Cc1cc2c(s1)CCc1cc(C(=O)NC3CCCCC3)sc1-2 | -14% | i
COc1cccc(C(=O)/C(C#N)=C\c2ccccc2C(F)(F)F)c1 | 2% | i
COc1ccc(Nc2nc(-c3ccc(CNC(C)=O)cc3)cs2)cc1 | -11% | i
COc1ccc2nc(Nc3nc(C)c(CCC(C)C)c(=O)[nH]3)nc(C)c2c1 | 3% | i
CCC(Sc1nc2c(sc3ccccc32)c(=O)n1CCc1ccc(OC)c(OC)c1)C(=O)N(CC)CC (stereo unspecified) | -18% | 32µM*
COCCNC(=O)c1cc2c(Cl)nc3ccc(C)cc3c2s1 | 8% | ?
CCCN(CC)c1ccc(/C=N/NC(=S)Nc2ccc(C)cc2)cc1 | -4% | i
O=C(C1CC1)N(Cc1ccc2c(c1)CN(S(=O)(=O)c1cc(F)cc(F)c1)CCO2)c1ccccc1 | -4% | i
COc1ccc(CCN2CCC(CNC(=O)c3cnn(-c4ccccc4)c3C3CCN(C(=O)OC(C)(C)C)CC3)CC2)cc1 | 43% | ?
CCN(C(=S)Nc1cc(S(=O)(=O)N(C)C)ccc1C)c1cccc2ccccc12 | ? | 79µM*
COc1ccc(-c2noc(CSc3nnc(C)n3-c3ccc(F)cc3)n2)cc1 | 79µM* | i
Cc1cccc(OCC(=O)N(Cc2ccc(N(C)C)cc2)Cc2ccco2)c1C | -18% | ?
Cc1cccc(C)c1OCCCCn1c(C2CC(=O)N(c3ccc(F)cc3)C2)nc2ccccc21 (stereo unspecified) | 79µM* | ?
CC(C)C(NC(=O)c1ccccc1F)C(=O)NCc1cnn(-c2ccccc2)c1 (stereo unspecified) | 5% | i
CCn1cc(C(=O)NCCc2ccc(OC)c(OC)c2)c(=O)c2cc(S(=O)(=O)N(C)C3CCCCC3)ccc21 | -23% | 16µM*
O=C1C(c2ccccc2)=S=C2c3ccccc3C=CN12 | 0% | i
COc1ccccc1C(=O)Oc1c(Sc2ccccc2)c(C)nn1-c1ccccc1 | ? | 45µM*
COc1ccc2c(C)cc(SCC(=O)NC(C)c3ccccc3)nc2c1 (stereo unspecified) | -9% | i
Cc1cccc(C)c1NC(=O)Cc1c(C)nc2nc(-c3cccs3)nn2c1C | 0% | i
COc1ccc(S(=O)(=O)N(CC(=O)NCc2ccccc2)c2ccc(C)cc2)cc1OC | -8% | i
CCOc1ccc(NC(=O)CN(c2ccccc2OCC)S(=O)(=O)c2ccccc2)cc1 | -9%[57.5 µM] | ?
SMILES | UDG counter | AID inh
CCOc1ccc(-n2c(C)nc3cc(C(=O)NCc4ccc(C)cc4)ccc32)cc1 | -15% | 32µM*
N#Cc1nc(COc2ccc(Br)cc2)oc1NC1CC1 | -9% | i
O=C(c1cccn2c(=O)c3cc(Cl)ccc3nc12)N1CCN(c2ccccc2F)CC1 | 79µM* | i
N.N.N.N.N.N.N.N.N.N.N.N.N.N.O.O.[Ru+4].[Ru+5].[Ru+5] | 32µM* | 22µM*
CC1Sc2ccc(C(=O)NNC(=O)CSc3cccc4cccnc34)cc2NC1=O (stereo unspecified) | 0% | 22µM*
CCc1ccc(-n2c(SCc3nc(-c4cc(OC)ccc4OC)no3)nnc2-c2ccccc2)cc1 | -22% | ?
CCN1CCN(CCCNC(=O)c2cnn(-c3ccc(C)cc3)c2C2CCN(C(=O)OC(C)(C)C)CC2)CC1 | 10% | i
Cc1ccc(/C=C/C(=O)NC2CCc3ccccc32)o1 (stereo unspecified) | 1% | i
CCc1ccc(-n2c(Cc3ccccc3)nnc2SCc2nc(-c3cccs3)no2)cc1 | ? | 40µM*
Cc1ccccc1-c1noc(CSc2nnc(Cc3ccccc3)n2-c2ccc(F)cc2)n1 | ? | 20µM*
CCOc1ccccc1OCCCCn1c(-c2ccc(Cl)cc2)nc2ccccc2c1=O | -20% | 32µM*
Cc1ccc(C(=O)c2cn(Cc3ccccc3F)c3cc4c(cc3c2=O)OCO4)cc1 | -6% | 40µM*
Cc1ccc(C(=O)Nc2sc3c(c2C(=O)NCc2ccco2)CCC(C(C)(C)C)C3)cc1 (stereo unspecified) | 2% | i
Fc1ccc(N/N=C/c2ccccc2Cl)c(F)c1 | -4% | i
O=C(/C=C/c1c[nH]c2ccccc12)C(F)(F)F | -4% | i
Cc1ccccc1CNC(=O)c1nccnc1N | 7% | i
CCCCNC(=O)c1cnn2c(C)c(Cc3c(C)cc(C)cc3C)c(C)nc12 | -28% | ?
